Screening data (PubChem)
RGS4 inhibitor: blocks human RGS4-accelerated GTP hydrolysis. 390,000 tested, 0.039% active. AID 504845. Transcreener GDP fluorescence polarization, RGS4-accelerated GTP hydrolysis. Potency, µM (highest dose often 114 µM), without a hit: at the highest dose activity change, negative = inhibition, hits mostly inhibitors. P49798; active = well fitted inhibition curve with a large enough effect; inconclusive = small, poorly fitted or top-dose-only effect; inactive = no such curve, though single readings can be large or run the other way; note: potency is the fitted concentration of half-maximal effect; % is set by controls: 0 for no effect and ±100 for the full control effect; nearly all actives have a fitted effect of over 75% in size
Target sequence (P49798 whole entry, looked up): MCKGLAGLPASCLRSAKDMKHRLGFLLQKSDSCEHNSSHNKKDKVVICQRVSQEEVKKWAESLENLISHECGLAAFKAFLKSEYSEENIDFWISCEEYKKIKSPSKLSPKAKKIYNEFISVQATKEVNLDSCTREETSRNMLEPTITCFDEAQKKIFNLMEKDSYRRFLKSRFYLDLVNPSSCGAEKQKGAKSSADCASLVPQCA
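MLSMR compounds (23 nl, pin-transferred) preincubated 10 min at room temperature with a 500nM (2x) first reagent, then RGS4 at 900nM (2x) plus Transcreener GDP mix added; fluorescence polarization (620/688 nm) read before and after 90 min at 30 °C.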
LDHA block: inhibitors of human lactate dehydrogenase A. P00338. purified LDHA, NADH/diaphorase-resazurin fluorescence; hits give low values. activity change, % (values are at about 110 or 230 µM). 480,000 tested, 0.15% active. AID 1347041; in the data active = activity change below about -30%; inconclusive = mostly about -25% to -30%;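 note: plate controls were DMSO wells for no effect and wells without enzyme for full effect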
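Human LDH5 (2 nM) was incubated with 0.06 mM NADH and 0.2 mM pyruvate for 5 min at room temperature in Tris pH 7.4. Remaining NADH was coupled through diaphorase/resazurin, and resorufin fluorescence was read at 0 and 20 min.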
D3 ag: activates the human D3 dopamine receptor | AID 652048 | 410,000 tested, 0.58% active | P35462 | max activation, % | D3R DiscoveRx beta-arrestin cells, luminescence, 90 min; in the data active = max activation above about 30%; note: 0% is about no effect
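Agonist-mode cell screen: cells plated at 1500/well and incubated overnight at 37 °C, then exposed to library compounds for 90 min at 37 °C. Detection reagent was added for 30–60 min at room temperature, and luminescence was read.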
PI4K2A block: inhibitors of human PI4K2A; purified PI4K2A, ADP-Glo luminescence, 1 h; hits give low values; 420,000 tested, 0.13% active; Q9BTU6; activity change, negative = inhibition, % at 76.9 µM; in the data active = activity change below about -50%; inconclusive = mostly about -30% to -49%;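 note: -100% = wells without enzyme as full effect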
Target sequence (Q9BTU6 whole entry, looked up): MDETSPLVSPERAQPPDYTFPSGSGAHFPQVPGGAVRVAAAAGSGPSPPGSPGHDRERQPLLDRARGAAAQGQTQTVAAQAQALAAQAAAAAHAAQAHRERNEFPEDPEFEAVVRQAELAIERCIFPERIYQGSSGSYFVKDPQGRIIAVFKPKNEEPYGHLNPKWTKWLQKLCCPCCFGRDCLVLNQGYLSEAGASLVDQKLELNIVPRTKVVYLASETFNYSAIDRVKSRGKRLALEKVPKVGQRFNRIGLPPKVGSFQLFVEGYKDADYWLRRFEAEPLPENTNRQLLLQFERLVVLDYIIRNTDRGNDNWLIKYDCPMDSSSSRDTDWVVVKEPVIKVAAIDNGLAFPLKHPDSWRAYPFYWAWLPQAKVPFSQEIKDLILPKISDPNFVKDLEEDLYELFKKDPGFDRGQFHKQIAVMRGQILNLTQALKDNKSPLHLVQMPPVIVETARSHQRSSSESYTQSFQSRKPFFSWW
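ADP-Glo luminescence measured ADP generated by PI4K2A enzyme (4 ug/mL before mixing) with 1.2 mM PI substrate (pre-mix) and 300 microM ATP (pre-mix). Tris pH7.5 buffer with MgCl2, Triton X-100; 1 h reaction at ambient temperature.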
pAkt inh: Akt phosphorylation inhibition; Neuro2A IGF-stimulated pAkt S473 HTRF, 20 min; hits give low values; activity change, % for hits at 50 µM; 360,000 tested, 0.32% active; AID 651550; in the data active = activity change below about -80%; inconclusive = mostly about -51% to -80%; note: % is set by controls: 0 for no effect and ±100 for the full control effect
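Single-point screen (50 µM final compound) in Neuro2A cells stimulated 20 min with 6 nM IGF at 37 deg C. After lysis, Ser473-phosphorylated Akt read by HTRF (ex 330 nm, em 615/665 nm) as the 665/615 ratio.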
DRD3 antagonist: blocks the human D3 dopamine receptor; 360,000 tested, 2.5% active; P35462; D3R cells, DiscoveRx beta-arrestin luminescence, antagonist mode; hits give low values; max response, negative = inhibition, %; in the data active = max response below about -50%; inconclusive = no clear call, values can overlap the other calls; note: % is set by controls: 0 for no effect and ±100 for the full control effect
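Cells plated overnight at 1500 cells/well, then exposed to library compounds with dopamine controls for 90 minutes at 37 degrees C. DiscoveRx reagent added for 30–60 minutes at room temperature; luminescence read, quantitative HTS format.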
An asterisk follows results filed as active; i = inactive; u = inconclusive; x = not tested or not shown. In the library only some 2.8% were active in any assay of this set; here they are far more common.

SMILES | RGS4 inhibitor | LDHA block | D3 ag | PI4K2A block | pAkt inh | DRD3 antagonist
CCCCc1c(-c2ccccc2OC)ncn1Cc1ccc(-c2ccccc2)cc1 | x | 2 | -2 | -3 | i | u
Cc1csc(NC(=O)CSc2nncn2C)n1 | 15% | 3 | -6 | 4 | u | -63*
CC(C)(C)c1ccc(OCCNC(=S)Nc2ccccc2)cc1 | 12% | -1 | -5 | 10 | i | u
COc1cc2c(cc1NC(=O)CSc1nc3ccccc3[nH]1)oc1ccccc12 | -8% | -4 | -8 | -2 | x | -75*
CC(Cc1ccccn1)NC(=O)c1ccc(OC2CCN(CCc3ccccc3)CC2)cc1 (configuration not stated) | 28% | -10 | -10 | 0 | i | -66*
Cc1cc2oc(=O)cc(Cn3ncc(Cl)c(Cl)c3=O)c2cc1Cl | -10% | -4 | -10 | 6 | i | -77*
Oc1ccc(NCc2ccccc2OCc2ccc(Cl)cc2)cc1 | -37% | 33 | -1 | -53* | x | x
O=c1[nH]c2ccccc2nc1-c1nnnn1C1CCCC1 | x | 2 | -9 | 2 | i | 0
COc1ccc(Cl)cc1NC(=O)NCC1CCN(Cc2cc(C)ccc2C)CC1 | -11% | -2 | -1 | -2 | i | -85*
CCc1cccc(CC)c1NC(=O)c1cc2ccccc2oc1=O | x | 2 | x | x | x | x
COc1ccc(NC(=O)c2nc(S(=O)(=O)Cc3cccc(C)c3)ncc2Cl)c(OC)c1 | -18% | 0 | -9 | 1 | i | -116*
CCNCCC(=O)N1c2ccccc2Sc2ccc(C(F)(F)F)cc21 | 13% | -3 | -11 | -1 | i | -70*
O=C(C1CCCN(S(=O)(=O)c2cccc3nonc23)C1)N1CCC(Cc2ccccc2)CC1 (configuration not stated) | -26% | -1 | -1 | 1 | i | -53*
O=C(N/N=C/c1sc(=O)n(Cc2ccc(Br)cc2)c1Cl)c1ccco1 | u | -46* | -2 | 14 | i | -25
C/C(=N/NC(=O)c1ccc2c(c1)OCO2)c1ccc(Br)s1 | -28% | -33* | -4 | -2 | i | 0
CCOc1ccc(C(NC(C)=O)c2cc(Cl)c3cccnc3c2O)cc1 (configuration not stated) | x | 9 | x | x | x | x
Cc1ccccc1C(C)NC(=O)c1ccc[n+]([O-])c1 (configuration not stated) | x | -5 | x | x | x | x
CCOP(=O)(OCC)c1nc(-c2ccc(C)cc2)oc1NCc1cccnc1 | x | 2 | x | x | x | x
COc1cccc(OC)c1OCCN1CCCC1 | -6% | -2 | -1 | -1 | i | -5
CC(=O)c1c(C)[nH]c(-c2csc(-c3cccc(F)c3)n2)c1C | x | 4 | x | x | x | x
Cc1cc(C)c(NC(=O)CN(C)C(=O)CSc2ccc(Br)cc2)c(C)c1 | x | 3 | x | x | x | x
COc1ccc(Cl)cc1-c1cc(C(=O)NCC2CCCCC2)[nH]n1 | x | -7 | -16 | 7 | i | -58*
Cc1cc2oc(C(=O)NCC(c3ccco3)N3CCOCC3)c(C)c2cc1C (configuration not stated) | x | 1 | x | x | x | x
COc1ccc(-c2nc3n(n2)C(c2ccncc2)C(C(N)=O)=C(C)N3)cc1 (configuration not stated) | 0% | -4 | -3 | -4 | i | -59*
CC(=O)Nc1nnc(CSCc2ccc(F)cc2)s1 | -10% | -15 | 3 | -2 | i | -51*
SMILES | RGS4 inhibitor | LDHA block | D3 ag | PI4K2A block | pAkt inh | DRD3 antagonist
O=C1C2CCCCN2C(=O)N1CCN1CCN(c2cccc(Cl)c2)CC1 (configuration not stated) | 1% | -2 | -12 | 3 | i | -22
Brc1ccc(-c2csc(N/N=C/c3ccco3)n2)cc1 | 0% | -15 | 30* | 162 | i | 36
CCNc1ccc(S(=O)(=O)N(C)C)cc1[N+](=O)[O-] | -17% | -37* | 2 | -4 | i | 3
Cc1c(CC(=O)O)c(=O)oc2cc3occ(-c4ccc(F)cc4)c3cc12 | 13% | -42* | -1 | 7 | i | -13
CCOC(=O)c1cnn(-c2ccccn2)c1N | 17% | 1 | -2 | -7 | i | -3
O=C(NC1CCCCC1)N1CCCCCC1 | 23% | -9 | -2 | -5 | i | -4
CCOC(=O)N=Nc1c2ccccc2c2nc3no[nH]c3nc12 | 20% | 30 | -18 | -26 | i | -65*
O=C(N/N=C/c1ccccc1F)NC12CC3CC(CC(C3)C1)C2 | -18% | -1 | -9 | 3 | i | -5
CC(=O)N1CCN(S(=O)(=O)c2ccc(C(=O)NCc3ccc(OCC(F)(F)F)cc3)cc2)CC1 | x | 1 | x | x | x | x
Cc1ccc(S(=O)(=O)NC(=O)NCc2ccc3c(c2)OCO3)cc1 | -4% | 5 | 2 | 9 | -111%* | 21
O=C(Nc1ccccc1N1CCCC1)C1CCN(C(=O)c2ccc(Cl)cc2)CC1 | 24% | -1 | -1 | 2 | i | 15
O=c1[nH]c2cc3ccccc3cc2nc1-c1nnnn1C1CCCC1 | x | 5 | -15 | -4 | i | -68*
COc1cccc(CN(C)C(c2ccccc2)c2ccccc2)c1OC | 9% | 2 | -18 | 1 | i | -51*
C[C@H](CO)N1C[C@H](C)[C@@H](CN(C)C(=O)Nc2ccc(C(F)(F)F)cc2)Oc2ccc(NC(=O)NC3CCCCC3)cc2C1=O | 22% | 0 | 6 | -2 | i | 30
COc1ccc(C[C@H]2CN3C(=NC[C@H]3Cc3ccccc3)N2CCNC(=O)c2ccc(C)c(Br)c2)cc1 | -7% | -2 | -34 | -4 | i | -3
Cc1cccc(OCC(=O)N2CCC(NC(=O)c3ccccc3)CC2)c1 | x | -1 | x | x | x | x
CCCCN1CCC(COC(=O)c2cc(Cl)c(N)c3c2OCCO3)CC1 | -12% | -3 | -98 | -3 | i | -108*
COC(=O)CN1C(c2ccc(Cl)cc2)=Nc2ccc(Cl)cc2C1c1ccccc1 (configuration not stated) | -10% | -1 | -2 | 1 | i | 6
CCC(C)NC(=O)C1CCN(CCCc2ccccc2)CC1 (configuration not stated) | -30% | -4 | -6 | 4 | i | 1
CS(=O)(=O)Nc1cccc2cccnc12 | -17% | 14 | -17 | -2 | i | -57*
CC(C)(C)C(=O)NC1CCN(Cc2ccccc2)C1 (configuration not stated) | x | 2 | x | x | x | x
CC(C)CCN1CCN(Cc2cccc(C(F)(F)F)c2)CC1CCO (configuration not stated) | -10% | -2 | -19 | 1 | i | -112*
NC1=NC2(CCCCC2)n2c(nc3ccccc32)N1 | -3% | -5 | 5 | -2 | i | 6
